Sampled rows, rich in hits. Any-hit rate of the full collection: about 7%.
D3 ag: agonists of human D3 dopamine receptor; P35462; D3R DiscoveRx beta-arrestin cells, luminescence, 90 min; max activation, %; 410,000 compounds, 0.58% hits; AID 652048; in the data active means max activation above about 30%; further: 0% is about no effect
Target sequence (P35462 whole entry, looked up): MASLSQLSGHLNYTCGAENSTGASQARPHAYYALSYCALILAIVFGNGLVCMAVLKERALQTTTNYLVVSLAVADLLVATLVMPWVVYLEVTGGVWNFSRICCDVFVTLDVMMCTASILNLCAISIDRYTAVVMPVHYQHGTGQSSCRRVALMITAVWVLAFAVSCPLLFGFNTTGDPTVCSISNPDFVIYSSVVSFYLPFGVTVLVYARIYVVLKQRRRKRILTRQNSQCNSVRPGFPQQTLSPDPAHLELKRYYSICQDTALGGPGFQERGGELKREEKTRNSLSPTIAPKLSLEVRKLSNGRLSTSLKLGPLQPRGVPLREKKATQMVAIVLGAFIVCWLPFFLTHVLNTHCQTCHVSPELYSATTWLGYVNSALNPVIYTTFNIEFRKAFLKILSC
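Agonist mode: compounds and dopamine controls were applied to plated cells for 90 min at 37 degrees C after an overnight attachment at 1500 cells/well. Luminescent read-out followed 30 - 60 minutes at room temperature with DiscoveRx detection reagent.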
a7 integrin act: activators of alpha7 integrin expression for muscular dystrophy; alpha7betagal myoblasts, beta-gal FDG fluorescence, 48 h; Potency, µM (top dose mostly 38.3 µM), without a hit: at the top dose activation, usual class: activators; 350,000 compounds, 0.064% hits; AID 624291;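 further: potency means the concentration at half of the fitted maximal effect; 100% = response of the positive control SU9516; nearly all actives have a fitted effect of over 60% in size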
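alpha7betagal+/- myoblasts (passage 13, 250/well) treated 48 h at 37C with compounds at 1:260 dilution of DMSO stock. Lysed, then beta-galactosidase activity read as FDG fluorescence (ex 480/em 540) after 30 min, with pre-read for autofluorescence.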
D3 antag: D3 dopamine receptor (human) antagonism. P35462. D3R cells, DiscoveRx beta-arrestin luminescence, antagonist mode; active compounds read low. max response, negative = inhibition, %. 360,000 compounds, 2.5% hits. AID 652054; in the data active means max response below about -50%; inconclusive means no clear call, values can overlap the other calls; further: on the % scale 0 is the no-effect control and ±100 the full control effect
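Cells expressing the human receptor were seeded at 1500 cells/well, incubated overnight at 37 degrees C in 5% CO2, then exposed to library compounds with dopamine controls for 90 minutes at 37 degrees C before luminescent detection.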
S2 tox: viability counter-screen for ATXN expression inhibitors; AID 651635; 400,000 compounds, 0.49% hits; Potency, µM (doses to about 56.7 µM), actives largely listed as cytotoxic; S2 cells (HEK-293 line with an ATXN2-luciferase reporter) viability, CellTiter-Fluor protease fluorescence, 24 h; further: potency means the concentration at half of the fitted maximal effect; nearly all actives have a fitted effect of over 40% in size
ATXN2 expr inh: reduces ATXN2 reporter expression in HEK-293 cells; HEK-293 ATXN2-luciferase reporter, luminescence, 24 h; Potency, µM (top dose mostly 57 µM), for the others: at the highest dose activity change, negative = inhibition, usual class: inhibitors; 360,000 compounds, 0.72% hits; AID 1745845; further: potency means the concentration at half of the fitted maximal effect; on the % scale 0 is the no-effect control and ±100 the full control effect; nearly all actives have a fitted effect of over 55% in size
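qHTS (up to 57 uM final) was run with 24 h compound exposure of reporter cells at 37 °C. Each well was multiplexed: SteadyGlo luminescence measured ATXN2-luciferase expression after a fluorogenic Gly-Phe-AFC viability readout (25 uM final).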
IL1B secr inh: inhibitors of inflammasome signaling (IL-1 beta secretion). activity change, % at 57.5 µM. 360,000 compounds, 4.7% hits. THP-1 LPS/ATP IL-1B secretion, AlphaLISA, 16 h; active compounds read low. AID 743279; in the data active means activity change below about -50%; inconclusive means mostly about -30% to -49%; further: on the % scale 0 is the no-effect control and ±100 the full control effect
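THP-1 cells pretreated 1 hr with compounds (up to 57.5 uM final), then stimulated with LPS (250 ng/mL final) plus ATP (1.25 mM final); secreted IL-1B measured by AlphaLISA after 16 hr, decreased signal indicating inhibition.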
* hit, by the source's call; i = inactive; ? = inconclusive; / = no result shown; [ ] = dose if it differs, or a comment. Unless noted, the call rests on the fitted dose curve; in most records, active means well fitted curve in the direction sought with a large enough effect; inconclusive means small, poorly fitted or top-dose-only effect, or another doubt; inactive means no such curve, though single readings can be large; an effect the other way counts as inactive or inconclusive.

SMILES	D3 ag	a7 integrin act	D3 antag	S2 tox	ATXN2 expr inh	IL1B secr inh
COc1ccc(CCNC(=O)c2nnn(CC(=O)Nc3cccc(F)c3)c2N)cc1OC	4	0%	13	i	16%[11.3 µM]	-98*
CSCC[C@H](NC(=O)[C@H](Cc1ccccc1)n1c(=O)[nH]c2ccccc2c1=O)C(=O)N1CCC(C(=O)O)CC1	32*	-2%	11	i	8%	23
O=C(O)C(NC(=O)c1ccccc1)=C(Cl)Cl	5	-2%	13	i	0%	-12
CNCc1ccccc1OCC(=O)Nc1ccccc1	-20	18%	-52*	i	50%	11
COc1cc(NC(=O)c2ccc([N+](=O)[O-])o2)ccc1NC(=O)c1cccs1	-9	-53%	?	i	-23%	-90*
NC(Cc1ccc(F)cc1)c1csc(NC(=O)NC(c2ccccc2)c2ccccc2)n1 (centres undefined)	-5	/	0	i	?	-53*
COC(=O)Cc1cc(OC)c(OC)cc1S(=O)(=O)N(C)C	8	1%	7	i	-32%	-11
CC1(C)CCC(=NNC(N)=S)CC1	-8	32%	-7	?	-34%	13
C=C(C)CN(CC)c1nc(N)c2c(N)nc3c(c2c1C#N)CC(=O)N3C12CC3CC(CC(C3)C1)C2	-3	-16%	-26	i	-8%	-60*
CC[C@H](C(=O)[C@H](C)[C@H](O)[C@H](C)CCc1ccc(C)c(O)c1C(=O)O)[C@H]1O[C@](CC)([C@@H]2CC[C@@](O)(CC)[C@H](C)O2)C[C@H]1C	/	/	/	11µM*	/	/
CCOc1ccccc1N1CCN(CC(=O)NCCc2ccc(S(N)(=O)=O)cc2)CC1	3	-17%	16	i	4%	22
CCCCCCn1c(=O)n2n(c1=O)C[C@]1(OC(=O)Nc3cccs3)CN(S(=O)(=O)c3ccc(C)cc3)C[C@]1(O)C2	6	-40%	16	?	-9%	-51*
COc1ccc(OC)c(CCNC(=O)CS(=O)(=O)Cc2nc(-c3ccccc3Cl)oc2C)c1	7	-2%	10	i	-10%	-52*
Clc1cccc(OCCCN2CCCC2)c1Cl	1	-46%	-99*	i	/	-13
CCN1CCN(C(=O)C2CCN(S(=O)(=O)c3ccc(SC)cc3)CC2)CC1	-2	7%	4	i	10%	4
CCOC(=O)C1=C(CC)Nc2ccccc2N=C1NC(=O)c1ccc(C)c(S(=O)(=O)N2CCOCC2)c1	8	-22%	9	?	-18%	-10
CCN(CC)S(=O)(=O)c1ccc(Cl)c(C(=O)OC2CC(C)OC2=O)c1 (centres undefined)	32*	-15%	12	i	0%	9
O=[N+]([O-])c1cccc(NC(=S)NCCc2ccccc2)c1	-25	-26%	-71*	i	-12%	?
CCc1nc2c(OCC=C(C)C)cccn2c1N(C)C(=O)c1ccc(OC)cc1	2	/	-61*	?	-23%	63
Nc1nonc1-n1nnc(C(=O)N/N=C/c2cccnc2)c1CSC1=NCCS1	-4	-3%	-6	i	10%	/
COc1cc(/C=N/NC(=O)c2cc(-c3cccc(OC(C)C)c3)nc3ccccc23)ccc1O	73*	12%	62	i	22%	14
O=C(CSc1ccc(-c2cccnc2)nn1)Nc1ccc(F)cc1	-4	11%	-63*	i	-21%	1
CC(=O)OCC(=O)NCCCOc1cccc(CN2CCCCC2)c1	-67	/	-81*	i	0%	27
OC(c1ccccc1)C(O)C(c1ccccc1)N1CCCCC1 (centres undefined)	8	-21%	9	i	-8%	0
Cc1ccc(OCC(=O)NC2CCCC2)c(C)c1	8	5%	-2	i	25%	-8
CN(C)S(=O)(=O)c1cccc(NC(=S)N/N=C/C(c2ccccc2)c2ccccc2)c1	1	-17%	14	i	5%	1
Cc1cccc(C)c1NC(=O)C(=O)NCC1CCCN1S(=O)(=O)c1cccs1 (centres undefined)	-2	-14%	-15	i	-9%	27
COCCN=C1NN=C(c2cc(C)n(CC3CCCO3)c2C)CS1 (centres undefined)	-6	-45%	-8	i	16%	-9

Screening results: PubChem, National Center for Advancing Translational Sciences (NCATS)
